PubChem BioAssay (NCI)
The panel holds about 83,000 compounds, 20% with a hit somewhere; the sample as a whole holds those more often.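 Method: cells in 96-well plates; compound added at one concentration; 48 h incubation; percent growth measured; values under 10 scored active.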 Values without a mark were called inactive. Calls of active or inactive are those of the source.

Key:
Experiment in all cases: NCI-60 one-dose screen, 48 h (100 = growth as untreated, 0 = no growth, -100 = all killed)
Conditions in all cases: 10 µM unless noted
T-47D breast = test system: T-47D breast
BT-549 breast = test system: BT-549 breast
MDA-MB-435 melanoma = test system: MDA-MB-435 melanoma
SW-620 colon = test system: SW-620 colon
MCF7 breast = test system: MCF7 breast
HCT-116 colon = test system: HCT-116 colon
HCC-2998 colon = test system: HCC-2998 colon
KM12 colon = test system: KM12 colon

Row | SMILES | growth (T-47D breast) | growth (BT-549 breast) | growth (MDA-MB-435 melanoma) | growth (SW-620 colon) | growth (MCF7 breast) | growth (HCT-116 colon) | growth (HCC-2998 colon) | growth (KM12 colon)
1 | CN1CCN(CC#CCn2c3c(c4ccccc42)C[C@]2(C)[C@H]4CC=C5[C@@H]6CC(C)(C)CC[C@]6(C(=O)N6CCOCC6)CC[C@@]5(C)[C@]4(C)CC[C@H]2C3(C)C)CC1 | 78.7% | 96.2% | 82.7% | 11.6% | -3.42% (active) | 22% | 85.4% | 66%
2 | C=C(C)[C@@H]1CC[C@]2(C(=O)NC3CCCCC3)CC[C@]3(C)[C@H](CC[C@@H]4[C@@]5(C)CC[C@H](N)C(C)(C)[C@@H]5CC[C@]43C)[C@@H]12 | 80.6% | 106% | 98% | 75.4% | 24.5% | 7.83% (active) | 92.1% | 95.8%
3 | COc1ccc(/C(=N\NC(N)=S)c2ccc(Cl)cc2)cc1OC | 18.1% | 14.2% | -35.1% (active) | 15.9% | 14.4% | 14.9% | 52.6% | 19.4%
4 | CCCCc1nc2c(N)nc3ccccc3c2n1Cc1cccc(CN)c1 | 74% | 28.1% | 4.8% (active) | 52.6% | 24.8% | 23% | 59.7% | 49.9%
5 | Cn1cc(-c2cc3ncnc(Nc4ccc(CC(=O)Nc5nc(C(C)(C)C)cs5)cc4)c3s2)cn1 | 3.67% (active) | 61.3% | 54.6% | 53.8% | 41.8% | 39% | 74.6% | 13.2%
6 | O=C(CSc1nc2ccccc2c(=O)n1-c1ccccc1)Nc1ccc(S(=O)(=O)Nc2nccs2)cc1 | 69.3% | 45.2% | 84.1% | 67.9% | 57.6% | 37.7% | 118% | 94.4%
7 | Cc1ncn(-c2ccc(/C=N/Nc3ccnc4cc(Cl)ccc34)cc2)c1C | -61.6% (active) | -93.7% (active) | -80.2% (active) | -60.4% (active) | -69.1% (active) | -83.6% (active) | -44.5% (active) | -25.8% (active)
8 | C#C[C@]1(O)CC[C@H]2[C@@H]3CC=C4c5sc(Nc6ncccc6C)nc5CC[C@]4(C)[C@H]3CC[C@@]21C | 29.2% | -1.46% (active) | -39.3% (active) | -40.9% (active) | -48.8% (active) | 7.15% (active) | 28.8% | 3.23% (active)
9 | O=C(CSc1nnc(-c2cccs2)n1-c1ccccc1)Nc1ccccc1F | 88.9% | 89.2% | 3.39% (active) | 69.3% | 58.9% | 83.7% | 91.6% | 61.5%
10 | CC(=O)c1c([Si](C)(C)C)c2cc(C#N)ccn2c1C(=O)c1ccc(Br)cc1 | 73.8% | 97.5% | 92.5% | 87.2% | 82.5% | 56% | 89.9% | 88.3%
11 | CN1CCN(c2ccc(C(=O)/C=C/c3cc(F)cc(C(F)(F)F)c3)cc2)CC1 | 51.9% | 71.2% | 24% | 20% | 8.55% (active) | 22.8% | 86.6% | 35.5%
12 | O=C(/C=C/c1ccc(Cl)c(Cl)c1)Nc1ncc(Cc2ccc(Cl)c(Cl)c2)s1 | 24.6% | 47.4% | 26.9% | 33.3% | 28.7% | 26.6% | 41.2% | 13.3%
13 | Cc1ccc(NC(=O)/C=C/c2ccc(OCCCOc3ccc4c(C)cc(=O)oc4c3)cc2)cc1 | 70.3% | 98.7% | 77.1% | 83.5% | 73.4% | 78.9% | 80.5% | 84.8%
14 | O=C(COc1ccc(/C=C2\C(=O)Nc3cc(Cl)ccc32)cc1)Nc1ccc(Cl)cc1 | 68% | 70.3% | 51.2% | 55.3% | 47.1% | 54.8% | 96.1% | 36.4%
15 | COc1ccc(NC2=C(Br)C(=O)C(C)=C(C)C2=O)cc1OC | -8.45% (active) | 112% | 102% | 107% | 72.1% | 90.7% | 102% | 59.2%
